# Data: a collection of fitness landscapes (doi:10.1016/j.celrep.2020.107928)
# The full ranking holds about 81,000 sequences; the median of “one-hybrid fitness for binding NBS DNA” is about -0.1, and the highest 2% start at about 0.36. Many of the other results were omitted from the sample, so the highest values are more common in it than they were.
# B1: Caulobacter ParB omega fusion; a variant is named by its letters at X, in order, B8GW30 (parent)
# chain: MESVVVGEPGMSEGRRGLGRGLSALLGEVDAAPAQAPGEQLGGSREAPIEILQRNPDQPRRTFREEDLEDLSNSIREKGVLQPILVRPSPDTAGEYQIVAGERAWRAAQRAGLKTVPIMVRELDDLAVLEIGIIENVQRADLNVLEEALSYKVLMEKFERTQENIAQTIGKSXSHVANXMRLLXLPDEVQSYLVSGELTAXHARAIAAAADPVALAKQIIEGGLSVRETEALARKAPNLSAGKSKGGRPPRVKDTDTQALESDLSSVLGLDVSIDHRGSTGTLTITYATLEQLDDLCNRLTRGI
# Variants of: B1
# Assay: one-hybrid fitness for binding NBS DNA (the Noc-binding site; scaled: cognate 1, non-cognate 0); higher = stronger binding
# Conditions: with NBS DNA site
# Method in brief: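 Caulobacter ParB libraries with four specificity codons randomised were screened by bacterial one-hybrid selection in the E. coli USO strain, using a HIS3 reporter whose site lies 19 bp from the promoter. Selection ran for 48 hours at 37°C on M9 lacking histidine, with 0.1 mM IPTG and 5 mM 3-AT. Plasmids were Illumina-sequenced before and after selection, three replicate libraries were pooled, and variants with under 10 reads were dropped. Fitness is the log change in each variant's read ratio to wild type, rescaled against the cognate and non-cognate sites.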
row,Variant,one-hybrid fitness for binding NBS DNA
1,LGRE,≤ 0.2
2,ACPI,≤ 0.2
3,REGM,≤ 0.2
4,TASA,≤ 0.2
5,RQQS,0.429
6,RQQP,≤ 0.2
7,RQWR,0.244
8,RQPR,≤ 0.2
9,RQSD,≤ 0.2
10,RQSH,≤ 0.2
11,RQQD,≤ 0.2
12,RQNR,0.559
13,RQRR,0.717
14,RQSR,0.474
15,RQDR,≤ 0.2
16,RQND,≤ 0.2
17,ARKV,≤ 0.2
18,NQVL,≤ 0.2
19,FWRE,≤ 0.2
20,DFAH,≤ 0.2
21,PFPI,≤ 0.2
22,KFHC,≤ 0.2

row,Variant,one-hybrid fitness for binding NBS DNA
1,LPAH,≤ 0.2
2,KTKA,≤ 0.2
3,EELL,≤ 0.2
4,PSMT,≤ 0.2
5,RQIR,≤ 0.2
6,RQYR,0.368
7,RQQG,≤ 0.2
8,RQQT,0.441
9,RQGS,0.408
10,RQHH,≤ 0.2
11,RQLR,0.359
12,RQHD,≤ 0.2
13,RQGN,≤ 0.2
14,RQHR,0.476
15,RQGP,≤ 0.2
16,RQQK,≤ 0.2
17,CNHR,≤ 0.2
18,SRDF,≤ 0.2
19,GICT,≤ 0.2
20,HHHV,≤ 0.2
21,ISLV,≤ 0.2
22,PQPQ,≤ 0.2

row,Variant,one-hybrid fitness for binding NBS DNA
1,SHQT,≤ 0.2
2,RQQH,≤ 0.2
3,RQQR,0.475
4,RQGD,≤ 0.2
5,RQGH,≤ 0.2
6,RQFR,0.262
7,RQKG,≤ 0.2
8,RQKR,0.752
9,RQAP,≤ 0.2
10,RQQN,≤ 0.2
11,RQVR,0.258
12,RQAR,0.427
13,RQGR,0.447
14,IAMG,≤ 0.2
15,HHPA,≤ 0.2
16,HPHL,≤ 0.2
17,TLMC,≤ 0.2
18,PVFR,≤ 0.2
19,FHGR,≤ 0.2
20,QHHG,≤ 0.2
21,RYFG,≤ 0.2
22,RQCR,0.394

row,Variant,one-hybrid fitness for binding NBS DNA
1,RQCS,0.278
2,RQYS,0.322
3,RQHN,≤ 0.2
4,RQHP,≤ 0.2
5,RQHS,0.468
6,RQRS,0.6
7,RQCN,≤ 0.2
8,RQRN,0.221
9,TYVN,≤ 0.2
10,IGSF,≤ 0.2
11,FTRC,≤ 0.2
12,PRTW,≤ 0.2
13,QSHY,0.201
14,QTHS,0.585
15,QTHY,0.384
16,QTHF,≤ 0.2
17,QTHH,0.44
18,QTHP,≤ 0.2
19,QTHD,≤ 0.2
20,QTHN,0.297
